Growth data for 13 molecules are collected here from PubChem BioAssay (NCI).

The panel holds about 83,000 compounds, 20% with a hit somewhere; the sample as a whole holds those more often.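 Values shown are percent growth following 48 h exposure of cells in 96-well plates to a single concentration of compound; below 10 was considered active.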 A number with no mark means an inactive call. Active and inactive are the calls of the source.

Holding throughout (experiment): NCI-60 one-dose screen, 48 h (100 = growth as untreated, 0 = no growth, -100 = all killed)
One experiment deals with SK-MEL-2 melanoma. The settings on record: 10 µM unless noted.
The subject of another experiment is EKVX NSCLC. The conditions noted are these: 10 µM unless noted.
The next experiment deals with SN12C renal. The settings on record: 10 µM unless noted.
The next experiment deals with UO-31 renal. The settings on record: 10 µM unless noted.
The next experiment concerns TK-10 renal. The conditions noted are these: 10 µM unless noted.
For another experiment, the system named is ACHN renal. The settings on record: 10 µM unless noted.
The next experiment has as its system A498 renal. The settings on record: 10 µM.
The next experiment has as its system HL-60(TB) leukemia. The settings on record: 10 µM unless noted.
The test system of another experiment is CCRF-CEM leukemia. The conditions noted are these: 10 µM unless noted.

Turning to `CC[C@]12C=CCN3CC[C@@]4(c5ccc(OC)cc5N(C)[C@H]4[C@@](O)(C(=O)OC)[C@@H]1OC(=O)CCCC[P+](c1ccccc1)(c1ccccc1)c1ccccc1)[C@@H]32`, the growth in the experiment on SK-MEL-2 melanoma was -41.6% (active); in the experiment on EKVX NSCLC it was 56.1%; in the experiment with SN12C renal, 4.56% (active); with UO-31 renal, 81.9%; in the experiment on TK-10 renal, 48.6%; with ACHN renal, 93.1%. The growth was 52.2% in the experiment with A498 renal, -63.5% (active) in the experiment on HL-60(TB) leukemia and 15.6% in the experiment on CCRF-CEM leukemia.
On to `Brc1ccc2c(c1)c(-c1nc(-c3c[nH]c4ncccc34)cs1)cn2CCN1CCOCC1`, for which the growth was 80% in the experiment on SK-MEL-2 melanoma; 43.5% in the experiment with EKVX NSCLC; 71.5% with SN12C renal; 35.8% in the experiment with UO-31 renal; 74.1% with TK-10 renal; 55.2% in the experiment with ACHN renal. Besides, the growth was 88.7% in the experiment with A498 renal, 71% in the experiment on HL-60(TB) leukemia and 45.8% in the experiment on CCRF-CEM leukemia.
In the case of `CC(=O)O[C@H](C[C@H](C(C)C)N(C)C(=O)[C@@H](NC(=O)[C@H]1CCCN1C)C(C)C)c1nc(C(=O)N[C@@H](Cc2ccccc2)C[C@H](C)C(=O)O)c(C)s1`, the growth with SK-MEL-2 melanoma is 36.5%; with EKVX NSCLC, 53.7%; with SN12C renal, 29.2%; in the experiment on UO-31 renal it was 49.3%; with TK-10 renal, 42.4%; in the experiment with ACHN renal it was 26.7%. Besides, the growth with A498 renal is -2.65% (active); in the experiment on HL-60(TB) leukemia it was -19.2% (active); with CCRF-CEM leukemia, 8.48% (active).
`CC[C@H](C)[C@@H]([C@@H](CC(=O)N1CCC[C@H]1[C@H](OC)[C@@H](C)C(=O)N[C@H](C)[C@@H](O)c1ccccc1)OC)N(C)C(=O)[C@@H](NC(=O)[C@@H](NC)C(C)C)C(C)C`: the growth in the experiment on SK-MEL-2 melanoma was 41.8%; in the experiment on EKVX NSCLC, 41.7%; in the experiment with SN12C renal it was 36.7%; in the experiment on UO-31 renal it was 40.6%; with TK-10 renal, 47.2%; in the experiment on ACHN renal, 29.3%. Also, the figures for the growth in the experiment with A498 renal, in the experiment with HL-60(TB) leukemia and with CCRF-CEM leukemia were -11.7% (active), -20.2% (active) and 20.8%, respectively.
Turning to `COC(=O)[C@@H](C)C[C@H](Cc1ccccc1)NC(=O)c1csc([C@@H](C[C@H](C(C)C)N(C)C(=O)[C@H](C)NC(=O)[C@H]2CCCCN2C)OC(C)=O)n1`, the growth in the experiment on SK-MEL-2 melanoma is 41.9%; with EKVX NSCLC, 53.6%; in the experiment on SN12C renal, 36%; in the experiment with UO-31 renal, 66.4%; in the experiment on TK-10 renal, 61.7%; with ACHN renal it was 48.2%. The growth was 56.4% in the experiment with A498 renal, -19.6% (active) in the experiment with HL-60(TB) leukemia and 12.3% in the experiment with CCRF-CEM leukemia.
On to `CC12CC=CCC1CCC1C2CCC2(C)C(c3ccc(=O)oc3)CCC12O` (configuration not stated), for which the growth was -33.6% (active) in the experiment on SK-MEL-2 melanoma; -85.1% (active) in the experiment on EKVX NSCLC; -13.1% (active) in the experiment with SN12C renal; -91.4% (active) in the experiment with UO-31 renal; -62.2% (active) in the experiment with TK-10 renal; -90% (active) with ACHN renal. The figures for the growth in the experiment with A498 renal, with HL-60(TB) leukemia and in the experiment on CCRF-CEM leukemia were -22.7% (active), -14% (active) and 1.08% (active), respectively.
On to `COc1ccc2c(c1)c(-c1nc(-c3c[nH]c4ncccc34)cs1)cn2CCCCN1CCCCC1`, for which the growth in the experiment with SK-MEL-2 melanoma was -53.2% (active); in the experiment on EKVX NSCLC, 49.4%; in the experiment on SN12C renal, -75.2% (active); with UO-31 renal, -87.6% (active); with TK-10 renal it was -16.6% (active); in the experiment with ACHN renal, -92.2% (active). The growth is 58.2% in the experiment on A498 renal, -69.8% (active) in the experiment on HL-60(TB) leukemia and -38.7% (active) in the experiment on CCRF-CEM leukemia.
Regarding `CC(C)(C)C(=O)OCOP(=O)(OCOC(=O)C(C)(C)C)C1CCCN(O)C1=O` (configuration not stated), the growth is 24.9% in the experiment with SK-MEL-2 melanoma; 19.7% with EKVX NSCLC; 2.67% (active) in the experiment with SN12C renal; 5.91% (active) in the experiment with UO-31 renal; 2.8% (active) in the experiment with TK-10 renal; 8.69% (active) in the experiment with ACHN renal. In addition, the growth was -24.3% (active) in the experiment with A498 renal, -21% (active) in the experiment on HL-60(TB) leukemia and 9.89% (active) in the experiment with CCRF-CEM leukemia.
As to `C/C=C(\C)C(=O)O[C@@H]1C(O)[C@H]2OC(COC(=O)CCC(=O)CCCCCC[C@H](CCCCC)O[C@@H]3OC(C)[C@H](OC(C)=O)C(O)[C@H]3O2)[C@H]1OC(=O)/C=C/c1ccccc1` (some centres not stated), the growth was -1.53% (active) in the experiment on SK-MEL-2 melanoma; 24.1% in the experiment on EKVX NSCLC; 17.2% in the experiment with SN12C renal; 15% with UO-31 renal; 11.7% in the experiment with TK-10 renal; 12% with ACHN renal. Besides, the growth with A498 renal was 14.8%; in the experiment on HL-60(TB) leukemia it was 17.8%; in the experiment with CCRF-CEM leukemia, 24.2%.
Take `ClCCN(CCCl)c1ccc(-n2cnc3c(Cl)ncnc32)cc1`: the growth is 69% in the experiment with SK-MEL-2 melanoma; 28.7% with EKVX NSCLC; 47.8% in the experiment with SN12C renal; -85.9% (active) with UO-31 renal; 84.7% with TK-10 renal; -82.1% (active) in the experiment on ACHN renal. Moreover, the figures for the growth in the experiment with A498 renal, in the experiment with HL-60(TB) leukemia and in the experiment on CCRF-CEM leukemia were 95.2%, -9.68% (active) and 13.1%, respectively.
On to `COc1ccc(C(=O)c2cc(OC)c(OC)c(OC)c2)cc1OC(C)=O`, for which the growth was 47.8% with SK-MEL-2 melanoma; 68.7% in the experiment with EKVX NSCLC; 29.5% in the experiment on SN12C renal; 39.6% in the experiment on UO-31 renal; 74.8% in the experiment on TK-10 renal; 36.7% with ACHN renal. Further, the growth was 49.8% in the experiment with A498 renal, -37.1% (active) in the experiment with HL-60(TB) leukemia and 13.8% with CCRF-CEM leukemia.
Turning to `[Cl][Hg][n]1c(-c2ccco2)nc2ccccc21`, the growth with SK-MEL-2 melanoma is 93.5%; in the experiment with EKVX NSCLC, 111%; in the experiment with SN12C renal it was 94.8%; in the experiment with UO-31 renal it was 103%; in the experiment with TK-10 renal it was 124%; in the experiment with ACHN renal, 96.6%. The growth was 114% with A498 renal, 95.5% in the experiment with HL-60(TB) leukemia and 89.9% with CCRF-CEM leukemia.
On to `COC(=O)[C@@H](NC(=O)c1cn(CCC2CCCCC2)c2ccccc12)C(C)(C)C`, for which the growth in the experiment with SK-MEL-2 melanoma is 78.1%; with EKVX NSCLC it was 58.6%; in the experiment with SN12C renal, 65.7%; in the experiment on UO-31 renal it was 39.2%; in the experiment on TK-10 renal, 77.8%; in the experiment on ACHN renal it was 59.5%. Besides, the growth with A498 renal was 84.2%; in the experiment with HL-60(TB) leukemia, 60%; in the experiment on CCRF-CEM leukemia, 72%.
